Reference: PubChem BioAssay AID743364 (National Center for Advancing Translational Sciences (NCATS), 2014)
Activity calls are given as the source filed them. Calls come from the whole dose curve; as a rule, active = well fitted curve in the direction sought with a large enough effect; inactive = no such curve, though single readings can be large or run the other way.

Experiment: qHTS profiling of inhibitors of Plasmodium falciparum (3D7) proliferation (acoustic dispense)
Details: P. falciparum 3D7 in erythrocytes, SYBR Green, 72 h; series mostly up to 49.8 µM

outcome, inactive:
Cc1[nH]c2ccccc2c1CCNCc1ccc(C=CC(=O)NO)cc1, CCCCCCCCCCOc1cc2c(=O)c(C(=O)OCC)c[nH]c2cc1OCC, CN(Cc1cnc2nc(N)nc(N)c2n1)c1ccc(C(=O)N[C@@H](CCC(=O)O)C(=O)O)cc1, Cc1ccc([N+](=O)[O-])cc1S(=O)(=O)N(C)N=Cc1cnc2ccc(Br)cn12, Cc1nc2c(C#N)cccc2n1-c1ccc(C(=O)NC2CC2)s1, CS(=O)(=O)CCNCc1ccc(-c2ccc3ncnc(Nc4ccc(OCc5cccc(F)c5)c(Cl)c4)c3c2)o1, CC(C)C[C@H](NC(=O)[C@H](CCc1ccccc1)NC(=O)CN1CCOCC1)C(=O)N[C@@H](Cc1ccccc1)C(=O)N[C@@H](CC(C)C)C(=O)[C@@]1(C)CO1, O=C1c2ccccc2-[n+]2ccc3c([nH]c4ccccc43)c21, O=C(Nc1ccc([N+](=O)[O-])cc1Cl)c1cc(Cl)ccc1O, CCS(=O)(=O)Nc1ccc2[nH]c(O)c(C(=Nc3ccc(CN4CCCCC4)cc3)c3ccccc3)c2c1, COc1cc2c(Oc3ccc(NC(=O)C4(C(=O)Nc5ccc(F)cc5)CC4)cc3F)ccnc2cc1OCCCN1CCOCC1, COc1cc2nc(N3CCCN(C)CC3)nc(NC3CCN(Cc4ccccc4)CC3)c2cc1OC, CC=C1C2C=C(C)CC1(N)c1ccc(=O)[nH]c1C2 (centres undefined), O=C1C(=O)c2ccccc2C(O)=C1C1CCC(c2ccc(Cl)cc2)CC1 (centres undefined), CCn1nnc2c(N3CCOCC3)nc(-c3ccc(NC(=O)Nc4ccc(C(=O)N5CCN(C)CC5)cc4)cc3)nc21, Cn1cnc(=N)c2[nH]cnc21, CCC[C@H](Nc1nc(-c2ccc(NC(=O)NCC)c(OC)c2)ncc1C)c1cccnc1, Cc1nc2cnc3ccc(C#Cc4cccnc4)cc3c2n1-c1ccc(C(C)(C)C#N)cc1, CN[C@@H]1C[C@H]2O[C@@](C)([C@H]1OC)n1c3ccccc3c3c4c(c5c6ccccc6n2c5c31)C(=O)N[C@H]4O, CS[C@H]1SC[C@@H]2C(=O)N(C)[C@H](C(C)C)C(=O)OC[C@H](NC(=O)c3cnc4ccccc4n3)C(=O)N[C@H](C)C(=O)N(C)[C@@H]1C(=O)N(C)[C@H](C(C)C)C(=O)OC[C@H](NC(=O)c1cnc3ccccc3n1)C(=O)N[C@H](C)C(=O)N2C, Cc1cn[nH]c1, CCc1nc(N)nc(N)c1-c1ccc(Cl)cc1, CC[C@H]1OC(=O)[C@H](C)[C@@H](O[C@H]2C[C@@](C)(OC)[C@@H](O)[C@H](C)O2)[C@H](C)[C@@H](O[C@@H]2O[C@H](C)C[C@H](N(C)C)[C@@H]2O)[C@](C)(O)C[C@@H](C)CN(C)[C@H](C)[C@@H](O)[C@]1(C)O, CCC(=O)N1CCN(c2ccc(-n3c(=O)ccc4cnc5ccc(-c6cnc7ccccc7c6)cc5c43)cc2C(F)(F)F)CC1, CC(=O)Nc1nc(C)c(-c2ccc(Cl)c(S(=O)(=O)NCCO)c2)s1, C[C@@H](Oc1ccc2[nH]nc(C=Cc3cnn(CCO)c3)c2c1)c1c(Cl)cncc1Cl, CO[C@H]1C=CO[C@@]2(C)Oc3c(C)c(O)c4c(O)c(c(C=NN5CCN(C)CC5)c(O)c4c3C2=O)NC(=O)C(C)=CC=C[C@H](C)[C@H](O)[C@@H](C)[C@@H](O)[C@@H](C)[C@H](OC(C)=O)[C@H]1C, CC(C)n1nc(-c2ccc3oc(N)nc3c2)c2c(N)ncnc21, CCc1cc(Nc2nccc(-c3c(-c4ccc(OC)c(C(=O)Nc5c(F)cccc5F)c4)nc4ccccn34)n2)c(OC)cc1N1CCC(N2CCN(S(C)(=O)=O)CC2)CC1, COc1cc(NCc2ccc3nc(N)nc(N)c3c2C)cc(OC)c1OC, NC(=NCCCCCCN=C(N)N=C(N)Nc1ccc(Cl)cc1)N=C(N)Nc1ccc(Cl)cc1, C1CCC(C(CC2CCCCN2)C2CCCCC2)CC1 (centres undefined), O=C1NC(=O)C(=Cc2ccc3nccc(-c4ccncc4)c3c2)S1

Activity change, inactive:
CCCCCCOC(=O)C1(O)CC2OC1(C)n1c3ccccc3c3c4c(c5c6ccccc6n2c5c31)C(=O)NC4 (centres undefined) 34.6% [at 1.88 µM]
